# Test results from PubChem BioAssay AID1159580 (chemical genetic matrix, 2015).
# The whole screen tested about 5,500 compounds, of which about 2,000 (36%) were called active. About 18% were inconclusive and are not listed. The list shows a part of the results. Unmarked numbers belong to inactive results. Rule as the data show it: active = normalized growth mostly below about 0.91 (no sharp cut-off); inconclusive = no clear call, values can overlap the other calls; inactive = mostly above about 0.92.
# Experiment: chemical genetic growth profiling, strain panel (AID 1159580);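 also: tested at 20 µM; growth read once vehicle control cultures reached saturation at 30 °C; 1 = growth at the plate median or of vehicle wells; lower values mean less growth of the strain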
# Details: growth OD
# [1] = S. cerevisiae deletion strains, locus YAL013W, strain DEP1, stronger effect = lower value
# [2] = S. cerevisiae deletion strains, locus YBR229C, strain ROT2, stronger effect = lower value
# [3] = S. cerevisiae deletion strains, locus YDL101C, strain DUN1, stronger effect = lower value
# [4] = S. cerevisiae deletion strains, locus YDL134C, strain PPH21, stronger effect = lower value
# [5] = S. cerevisiae deletion strains, locus YDR150W, strain NUM1, stronger effect = lower value
# [6] = S. cerevisiae deletion strains, locus YEL061C, strain CIN8, stronger effect = lower value
# [7] = S. cerevisiae deletion strains, locus YHR030C, strain SLT2, stronger effect = lower value
# [8] = S. cerevisiae deletion strains, locus YJR043C, strain POL32, stronger effect = lower value
# [9] = S. cerevisiae deletion strains, locus YKL190W, strain CNB1, stronger effect = lower value
# [10] = S. cerevisiae deletion strains, locus YLR039C, strain RIC1, stronger effect = lower value
# [11] = S. cerevisiae deletion strains, locus YLR262C, strain YPT6, stronger effect = lower value
# [12] = S. cerevisiae deletion strains, locus YMR263W, strain SAP30, stronger effect = lower value
# [13] = S. cerevisiae deletion strains, locus YMR307W, strain GAS1, stronger effect = lower value
# [14] = S. cerevisiae deletion strains, locus YPL241C, strain CIN2, stronger effect = lower value
structure (smiles),measurement,setting,value
O=C(O)CSCC(=O)N1CCc2c([nH]c3ccccc23)C1C(F)(F)F (centres undefined),normalized growth,[1],1.01
same,normalized growth,[2],1.01
same,normalized growth,"S. cerevisiae deletion strains, locus YCL061C, strain MRC1, stronger effect = lower value",1.04
same,normalized growth,[3],1.01
same,normalized growth,[4],1
same,normalized growth,[5],0.936
same,normalized growth,[6],0.997
same,normalized growth,"S. cerevisiae deletion strains, locus YGR078C, strain PAC10, stronger effect = lower value",1.05
same,normalized growth,[7],1.16
same,normalized growth,"S. cerevisiae deletion strains, locus YHR087W, strain rtc3, stronger effect = lower value",1
same,normalized growth,[8],1.02
same,normalized growth,"S. cerevisiae deletion strains, locus YJR075W, strain HOC1, stronger effect = lower value",1.03
same,normalized growth,[9],1
same,normalized growth,[10],1.04
same,normalized growth,"S. cerevisiae deletion strains, locus YLR058C, strain SHM2 (second series), stronger effect = lower value",1.02
same,normalized growth,"S. cerevisiae deletion strains, locus YLR085C, strain ARP6, stronger effect = lower value",1.09
same,normalized growth,[11],1.01
same,normalized growth,"S. cerevisiae deletion strains, locus YML094W, strain GIM5, stronger effect = lower value",1
same,normalized growth,"S. cerevisiae deletion strains, locus YMR219W, strain ESC1, stronger effect = lower value",1.02
same,normalized growth,[12],1.02
same,normalized growth,[13],1.1
same,normalized growth,"S. cerevisiae deletion strains, locus YNL128W, strain TEP1, stronger effect = lower value",0.987
same,normalized growth,"S. cerevisiae deletion strains, locus YNL153C, strain GIM3, stronger effect = lower value",1.01
same,normalized growth,"S. cerevisiae deletion strains, locus YNL298W, strain CLA4 (second series), stronger effect = lower value",1.05
same,normalized growth,"S. cerevisiae deletion strains, locus YNL322C, strain KRE1, stronger effect = lower value",1.02
same,normalized growth,"S. cerevisiae deletion strains, locus YNR030W, strain Alg12, stronger effect = lower value",1.02
same,normalized growth,"S. cerevisiae deletion strains, locus YOL006C, strain TOP1, stronger effect = lower value",1.11
same,normalized growth,"S. cerevisiae deletion strains, locus YPL055C, strain LGE1, stronger effect = lower value",0.991
same,normalized growth,[14],1.22 [resistant] (active)
same,normalized growth,"S. cerevisiae deletion strains, locus YPR135W, strain CTF4, stronger effect = lower value",1.06
same,normalized growth,"S. cerevisiae strains, strain wild type, stronger effect = lower value",0.993
COC(=O)[C@H]1[C@H]2C[C@H]3c4[nH]c5ccccc5c4CCN3C[C@H]2CC[C@@H]1O,normalized growth,[1],0.998
same,normalized growth,"S. cerevisiae deletion strains, locus YBR021W, strain FUR4, stronger effect = lower value",1
same,normalized growth,[2],1.01
same,normalized growth,"S. cerevisiae deletion strains, locus YCL029C, strain bik1, stronger effect = lower value",1
same,normalized growth,"S. cerevisiae deletion strains, locus YDL035C, strain GPR1, stronger effect = lower value",1.01
same,normalized growth,"S. cerevisiae deletion strains, locus YDL074C, strain BRE1, stronger effect = lower value",1.02
same,normalized growth,[3],1.01
same,normalized growth,[4],1.01
same,normalized growth,"S. cerevisiae deletion strains, locus YDL185W, strain tfp1, stronger effect = lower value",1.01
same,normalized growth,"S. cerevisiae deletion strains, locus YDL192W, strain arf1, stronger effect = lower value",1
same,normalized growth,"S. cerevisiae deletion strains, locus YDR101C, strain arx1, stronger effect = lower value",1.01
same,normalized growth,[5],1.01
same,normalized growth,"S. cerevisiae deletion strains, locus YDR162C, strain NBP2, stronger effect = lower value",1.01
same,normalized growth,"S. cerevisiae deletion strains, locus YDR318W, strain mcm21, stronger effect = lower value",1
same,normalized growth,"S. cerevisiae deletion strains, locus YDR388W, stronger effect = lower value",1
same,normalized growth,"S. cerevisiae deletion strains, locus YDR502C, strain sam2, stronger effect = lower value",1.01
same,normalized growth,[6],1.01
same,normalized growth,"S. cerevisiae deletion strains, locus YER110C, stronger effect = lower value",1
same,normalized growth,"S. cerevisiae deletion strains, locus YER155C, strain BEM2, stronger effect = lower value",1.01
same,normalized growth,"S. cerevisiae deletion strains, locus YER167W, strain BCK2, stronger effect = lower value",1.01
same,normalized growth,"S. cerevisiae deletion strains, locus YGL078C, strain dbp3, stronger effect = lower value",1.01
same,normalized growth,"S. cerevisiae deletion strains, locus YGL086W, strain mad1, stronger effect = lower value",1.01
same,normalized growth,"S. cerevisiae deletion strains, locus YGL248W, strain PDE1, stronger effect = lower value",1.01
same,normalized growth,"S. cerevisiae deletion strains, locus YGR135W, strain pre9, stronger effect = lower value",0.988
same,normalized growth,"S. cerevisiae deletion strains, locus YGR229C, strain SMI1, stronger effect = lower value",1.01
same,normalized growth,"S. cerevisiae deletion strains, locus YGR252W, strain gcn5, stronger effect = lower value",0.977
same,normalized growth,[7],1.01
same,normalized growth,"S. cerevisiae deletion strains, locus YHR079C, strain IRE1 (second series), stronger effect = lower value",1
same,normalized growth,"S. cerevisiae deletion strains, locus YHR094C, strain hxt1, stronger effect = lower value",1
same,normalized growth,"S. cerevisiae deletion strains, locus YHR129C, strain ARP1, stronger effect = lower value",1.01
same,normalized growth,"S. cerevisiae deletion strains, locus YHR200W, strain rpn10, stronger effect = lower value",1.01
same,normalized growth,"S. cerevisiae deletion strains, locus YIL066C, strain RNR3, stronger effect = lower value",1.02
same,normalized growth,"S. cerevisiae deletion strains, locus YIL073C, strain SPO22, stronger effect = lower value",1
same,normalized growth,"S. cerevisiae deletion strains, locus YIL125W, strain kgd1, stronger effect = lower value",0.999
same,normalized growth,"S. cerevisiae deletion strains, locus YIR030C, strain dcg1, stronger effect = lower value",0.999
same,normalized growth,"S. cerevisiae deletion strains, locus YJL095W, strain BCK1, stronger effect = lower value",1.02
same,normalized growth,"S. cerevisiae deletion strains, locus YJL134W, strain LCB3, stronger effect = lower value",1.01
same,normalized growth,"S. cerevisiae deletion strains, locus YJL168C, strain set2, stronger effect = lower value",0.998
same,normalized growth,"S. cerevisiae deletion strains, locus YJL187C, strain SWE1 (second series), stronger effect = lower value",1.03
same,normalized growth,[8],1.02
same,normalized growth,"S. cerevisiae deletion strains, locus YKL009W, strain mrt4, stronger effect = lower value",1
same,normalized growth,"S. cerevisiae deletion strains, locus YKL068W, stronger effect = lower value",0.993
same,normalized growth,"S. cerevisiae deletion strains, locus YKL085W, strain MDH1 (second series), stronger effect = lower value",1.01
same,normalized growth,"S. cerevisiae deletion strains, locus YKL085W, strain MDH1, stronger effect = lower value",1.01
same,normalized growth,[9],1.01
same,normalized growth,"S. cerevisiae deletion strains, locus YKR001C, strain vps1, stronger effect = lower value",1.02
same,normalized growth,[10],1.08
same,normalized growth,"S. cerevisiae deletion strains, locus YLR058C, strain SHM2, stronger effect = lower value",1.02
same,normalized growth,"S. cerevisiae deletion strains, locus YLR102C, strain apc9, stronger effect = lower value",1
same,normalized growth,[11],1.08
same,normalized growth,"S. cerevisiae deletion strains, locus YLR268W, strain sec22, stronger effect = lower value",1
same,normalized growth,"S. cerevisiae deletion strains, locus YLR330W, strain CHS5, stronger effect = lower value",1.01
same,normalized growth,"S. cerevisiae deletion strains, locus YLR342W, strain FKS1 (second series), stronger effect = lower value",0.984
same,normalized growth,"S. cerevisiae deletion strains, locus YLR371W, strain rom2, stronger effect = lower value",0.999
same,normalized growth,"S. cerevisiae deletion strains, locus YLR418C, strain cdc73, stronger effect = lower value",0.985
same,normalized growth,"S. cerevisiae deletion strains, locus YML016C, strain PPZ1, stronger effect = lower value",1.01
same,normalized growth,"S. cerevisiae deletion strains, locus YML032C, strain rad52, stronger effect = lower value",0.998
same,normalized growth,"S. cerevisiae deletion strains, locus YML124C, strain tub3, stronger effect = lower value",0.993
same,normalized growth,"S. cerevisiae deletion strains, locus YMR078C, strain ctf18, stronger effect = lower value",1.01
same,normalized growth,"S. cerevisiae deletion strains, locus YMR223W, strain ubp8, stronger effect = lower value",0.992
same,normalized growth,[12],1.01
same,normalized growth,[13],0.95
same,normalized growth,"S. cerevisiae deletion strains, locus YNL067W, strain RPL9B, stronger effect = lower value",1.02
same,normalized growth,"S. cerevisiae deletion strains, locus YNL233W, strain BNI4, stronger effect = lower value",1.02
same,normalized growth,"S. cerevisiae deletion strains, locus YNL250W, strain rad50, stronger effect = lower value",1.02
same,normalized growth,"S. cerevisiae deletion strains, locus YNL271C, strain bni1, stronger effect = lower value",1.01
same,normalized growth,"S. cerevisiae deletion strains, locus YNL298W, strain CLA4, stronger effect = lower value",0.988
same,normalized growth,"S. cerevisiae deletion strains, locus YNL307C, strain MCK1, stronger effect = lower value",1.01
same,normalized growth,"S. cerevisiae deletion strains, locus YNR052C, strain pop2, stronger effect = lower value",0.998
same,normalized growth,"S. cerevisiae deletion strains, locus YOL012C, strain htz1",0.805
same,normalized growth,"S. cerevisiae deletion strains, locus YOL147C, strain pex11, stronger effect = lower value",1.01
same,normalized growth,"S. cerevisiae deletion strains, locus YOR061W, strain CKA2, stronger effect = lower value",1.01
same,normalized growth,"S. cerevisiae deletion strains, locus YOR069W, strain VPS5, stronger effect = lower value",1.01
same,normalized growth,"S. cerevisiae deletion strains, locus YOR136W, strain idh2, stronger effect = lower value",0.998
same,normalized growth,"S. cerevisiae deletion strains, locus YOR144C, strain elg1, stronger effect = lower value",1
same,normalized growth,"S. cerevisiae deletion strains, locus YOR184W, strain ser1, stronger effect = lower value",1.01
same,normalized growth,"S. cerevisiae deletion strains, locus YOR316C, strain cot1, stronger effect = lower value",1.01
same,normalized growth,[14],1.01
same,normalized growth,"S. cerevisiae deletion strains, locus YPR119W, strain clb2, stronger effect = lower value",1
same,normalized growth,"S. cerevisiae deletion strains, locus YPR141C, strain kar3, stronger effect = lower value",0.992
same,normalized growth,"S. cerevisiae deletion strains, locus YPR163C, strain tif3, stronger effect = lower value",1.01
same,normalized growth,"S. cerevisiae deletion strains, locus YPR167C, strain met16, stronger effect = lower value",1
same,normalized growth,"S. cerevisiae deletion strains, strain wtn01, stronger effect = lower value",1.01
